Measured values published in PubChem BioAssay (NCATS).
Results filed as inconclusive are left out. Calls of active or inactive are those of the source. Unless noted, the call rests on the fitted dose curve; in most records, active means well fitted curve in the direction sought with a large enough effect; inconclusive means small, poorly fitted or top-dose-only effect, or another doubt; inactive means no such curve, though single readings can be large; an effect the other way counts as inactive or inconclusive.

Columns and labels:
[1] = target: T1, Hexokinase-4 (Homo sapiens) + Glucokinase regulatory protein (Homo sapiens) (UniProt P35557+Q14397); experiment: qHTS assay for inhibitors of recombinant human GCK-GKRP interaction: Diaphorase-coupled assay (AID 743205)
T1 sequence (P35557 whole entry, looked up): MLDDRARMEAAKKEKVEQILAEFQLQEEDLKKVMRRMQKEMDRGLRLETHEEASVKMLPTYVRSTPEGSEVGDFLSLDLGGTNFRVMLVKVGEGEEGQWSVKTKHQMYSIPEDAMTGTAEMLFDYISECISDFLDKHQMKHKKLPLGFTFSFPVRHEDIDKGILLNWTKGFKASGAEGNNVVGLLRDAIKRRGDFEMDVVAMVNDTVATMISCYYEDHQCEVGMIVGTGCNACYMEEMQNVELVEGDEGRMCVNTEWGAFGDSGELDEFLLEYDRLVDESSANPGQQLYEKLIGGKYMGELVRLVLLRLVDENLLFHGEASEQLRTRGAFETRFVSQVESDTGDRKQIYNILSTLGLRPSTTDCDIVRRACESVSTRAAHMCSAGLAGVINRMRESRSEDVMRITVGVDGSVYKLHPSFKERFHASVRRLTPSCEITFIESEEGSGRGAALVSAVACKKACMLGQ
T1 sequence (Q14397 whole entry, looked up): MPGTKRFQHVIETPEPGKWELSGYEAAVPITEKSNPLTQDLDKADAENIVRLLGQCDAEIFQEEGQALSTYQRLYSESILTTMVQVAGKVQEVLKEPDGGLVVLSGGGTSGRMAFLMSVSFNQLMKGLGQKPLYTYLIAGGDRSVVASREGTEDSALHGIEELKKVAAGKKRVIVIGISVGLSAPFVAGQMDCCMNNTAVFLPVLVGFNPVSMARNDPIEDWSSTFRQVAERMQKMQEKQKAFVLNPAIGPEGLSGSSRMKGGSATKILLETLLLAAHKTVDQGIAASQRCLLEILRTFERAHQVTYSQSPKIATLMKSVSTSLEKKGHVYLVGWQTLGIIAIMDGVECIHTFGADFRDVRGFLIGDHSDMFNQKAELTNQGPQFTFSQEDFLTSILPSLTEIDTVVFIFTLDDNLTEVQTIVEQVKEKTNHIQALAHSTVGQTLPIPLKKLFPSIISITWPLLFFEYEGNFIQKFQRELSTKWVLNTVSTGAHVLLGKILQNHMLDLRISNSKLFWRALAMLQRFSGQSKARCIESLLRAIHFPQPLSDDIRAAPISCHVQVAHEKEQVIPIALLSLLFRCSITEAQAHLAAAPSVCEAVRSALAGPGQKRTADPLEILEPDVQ
How it was run: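 GST-GCK (10 nM) with FLAG-GKRP (10 nM), 5 mM glucose and 0.4 mM ATP in pH 7.6 Hepes; compounds preincubated 20 min with substrate. G6PDH/diaphorase coupling converts resazurin to resorufin, read kinetically (ex 525/em 590 nm) for 30 min.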

[2] = target: T1, Hexokinase-4 (Homo sapiens) + Glucokinase regulatory protein (Homo sapiens); experiment: qHTS assay for inhibitors of recombinant human GCK-GKRP interaction: ADP-Glo assay (AID 743206);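 further: plate controls were DMSO plus enzyme for no effect and no enzyme for full effect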
How it was run: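 GST-GCK and FLAG-GKRP (15 nM each in the dispensed mix, with 2 uM S6P) react with 0.4 mM ATP and 5 mM glucose (final) in Hepes pH 7.6 for 60 min at room temperature. ADP is measured by ADP-Glo luminescence.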

[3] = target: T1, Hexokinase-4 (Homo sapiens) + Glucokinase regulatory protein (Homo sapiens); experiment: qHTS assay for inhibitors of recombinant human GCK-GKRP interaction: HTRF assay (AID 743207);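 further: 0% = DMSO with GCK present and -100% = DMSO wells lacking GCK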
How it was run: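 GST-GCK and FLAG-GKRP (5 nM each) were combined with 2 uM S6P in pH 7.1 Hepes/MgCl2/KCl/DTT buffer, then compound and anti-FLAG XL665/anti-GST K antibodies were added. After 60 min at room temperature, HTRF 665/615 nm emission was read.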

[4] = qHTS Assay for Identifying Gametocytocidal Compounds (AID 743244);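 further: on the % scale 0 is the no-effect control and ±100 the full control effect; actives lower the fluorescent signal which means gametocytes are killed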; conditions: P. falciparum 3D7 stage III-V gametocytes, alamarBlue, 72 h; max response: hits give low values
How it was run: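 P. falciparum 3D7 stage III–V gametocytes (20,000 cells/well) were exposed to compounds for 72 h at 37 °C, 5% CO2. AlamarBlue was then added for 24 h; decreased resorufin fluorescence (Ex 525/Em 598 nm) indicated loss of viability.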

[5] = qHTS assay for measurement of the activity of small molecule inhibitors on Zika virus induced Caspase-3 activity in human iPSC derived neural progenitor cells (hNPCs) (AID 1224857); further: % of control where 0% means no effect; nearly all actives have a fitted effect of over 65% in size
How it was run: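 hNPCs seeded 350 cells/well, cultured 16–20 h; compounds added 1 h before ZIKV (2 FFU/cell), 37 C 6 h. Caspase-Glo 3/7 luminescence after 30 min RT; % inhibition from induction scaled to uninfected (0%) and infected (100%) wells.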

[6] = qHTS assay for measurement of the activity of small molecule inhibitors on Zika virus induced Caspase-3 activity in human astrocytoma cells (AID 1224859);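 further: plate controls were ZIKV-infected untreated cells for no effect and uninfected cells for full effect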
How it was run: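 Luminescence read-out (Caspase-Glo 3/7, 30 min RT) of caspase activity in SNB-19 cells infected 6 h with ZIKV, 2 FFU/cell, after 1 h compound pretreatment; % inhibition from induction normalised to uninfected (0%) and infected (100%) wells.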

[7] = Natriuretic polypeptide receptor (hNpr1) antagonism - Pilot counterscreen GloSensor control cell line (AID 1347045; calls by dose curve; further: series mostly up to about 38 µM; on the % scale 0 is the no-effect control and ±100 the full control effect)
How it was run: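 This counterscreen uses HEK293 cells expressing the GIP/pGS-40F cGMP biosensor. Compound-treated cells are challenged with 50 uM sodium nitroprusside, and the luciferase signal is compared before and after stimulation.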

[8] = target: Atrial natriuretic peptide receptor 1 (Homo sapiens) (UniProt P16066); experiment: Natriuretic polypeptide receptor (hNpr1) antagonism - Pilot screen (AID 1347049; calls by dose curve;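 further: agonist-evoked cGMP luminescence read 20 min after hNppA addition; series mostly up to about 58 µM; on the % scale 0 is the no-effect control and ±100 the full control effect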)
Chain of Atrial natriuretic peptide receptor 1 (Homo sapiens) (P16066 whole entry, looked up): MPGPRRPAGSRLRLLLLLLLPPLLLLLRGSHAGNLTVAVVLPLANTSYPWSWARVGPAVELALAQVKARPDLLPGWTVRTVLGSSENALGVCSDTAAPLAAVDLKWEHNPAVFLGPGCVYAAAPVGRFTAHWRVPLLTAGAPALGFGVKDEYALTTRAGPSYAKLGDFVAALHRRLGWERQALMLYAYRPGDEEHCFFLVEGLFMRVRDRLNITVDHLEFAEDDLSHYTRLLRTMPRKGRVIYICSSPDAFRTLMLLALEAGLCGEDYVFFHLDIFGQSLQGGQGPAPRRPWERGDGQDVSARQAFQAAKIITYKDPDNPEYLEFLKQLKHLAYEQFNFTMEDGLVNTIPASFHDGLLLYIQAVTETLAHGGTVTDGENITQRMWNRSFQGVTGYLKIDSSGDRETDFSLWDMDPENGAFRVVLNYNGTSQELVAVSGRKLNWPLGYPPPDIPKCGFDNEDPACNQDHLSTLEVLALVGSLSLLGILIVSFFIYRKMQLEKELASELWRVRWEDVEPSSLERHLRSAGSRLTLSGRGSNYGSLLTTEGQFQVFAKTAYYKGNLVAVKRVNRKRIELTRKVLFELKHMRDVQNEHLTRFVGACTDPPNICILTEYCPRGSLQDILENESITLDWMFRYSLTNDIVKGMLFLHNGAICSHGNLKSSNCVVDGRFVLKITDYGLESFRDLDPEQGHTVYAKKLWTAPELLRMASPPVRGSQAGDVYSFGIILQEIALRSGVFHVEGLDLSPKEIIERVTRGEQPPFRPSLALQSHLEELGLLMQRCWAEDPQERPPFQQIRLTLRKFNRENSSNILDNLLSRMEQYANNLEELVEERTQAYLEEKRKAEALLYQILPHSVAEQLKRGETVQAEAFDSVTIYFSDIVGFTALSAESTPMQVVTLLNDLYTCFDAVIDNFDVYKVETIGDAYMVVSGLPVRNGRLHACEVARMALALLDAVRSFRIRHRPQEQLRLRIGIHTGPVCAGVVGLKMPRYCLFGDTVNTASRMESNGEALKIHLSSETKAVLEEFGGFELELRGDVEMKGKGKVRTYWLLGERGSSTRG
How it was run: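 HEK293 cells co-expressing hNpr1 and the GloSensor pGS-40F cGMP luciferase sensor were preloaded with 2% GloSensor reagent for 2 h. Compounds were added for 30 min at room temperature, then cells were stimulated with 0.1 nM hNppA for 20 min before luminescence readout.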

[9] = target: Atrial natriuretic peptide receptor 2 (Homo sapiens) (UniProt P20594); experiment: Natriuretic polypeptide receptor (hNpr2) antagonism - Pilot subtype selectivity assay (AID 1347050; calls by dose curve; further: on the % scale 0 is the no-effect control and ±100 the full control effect)
Chain of Atrial natriuretic peptide receptor 2 (Homo sapiens) (P20594 whole entry, looked up): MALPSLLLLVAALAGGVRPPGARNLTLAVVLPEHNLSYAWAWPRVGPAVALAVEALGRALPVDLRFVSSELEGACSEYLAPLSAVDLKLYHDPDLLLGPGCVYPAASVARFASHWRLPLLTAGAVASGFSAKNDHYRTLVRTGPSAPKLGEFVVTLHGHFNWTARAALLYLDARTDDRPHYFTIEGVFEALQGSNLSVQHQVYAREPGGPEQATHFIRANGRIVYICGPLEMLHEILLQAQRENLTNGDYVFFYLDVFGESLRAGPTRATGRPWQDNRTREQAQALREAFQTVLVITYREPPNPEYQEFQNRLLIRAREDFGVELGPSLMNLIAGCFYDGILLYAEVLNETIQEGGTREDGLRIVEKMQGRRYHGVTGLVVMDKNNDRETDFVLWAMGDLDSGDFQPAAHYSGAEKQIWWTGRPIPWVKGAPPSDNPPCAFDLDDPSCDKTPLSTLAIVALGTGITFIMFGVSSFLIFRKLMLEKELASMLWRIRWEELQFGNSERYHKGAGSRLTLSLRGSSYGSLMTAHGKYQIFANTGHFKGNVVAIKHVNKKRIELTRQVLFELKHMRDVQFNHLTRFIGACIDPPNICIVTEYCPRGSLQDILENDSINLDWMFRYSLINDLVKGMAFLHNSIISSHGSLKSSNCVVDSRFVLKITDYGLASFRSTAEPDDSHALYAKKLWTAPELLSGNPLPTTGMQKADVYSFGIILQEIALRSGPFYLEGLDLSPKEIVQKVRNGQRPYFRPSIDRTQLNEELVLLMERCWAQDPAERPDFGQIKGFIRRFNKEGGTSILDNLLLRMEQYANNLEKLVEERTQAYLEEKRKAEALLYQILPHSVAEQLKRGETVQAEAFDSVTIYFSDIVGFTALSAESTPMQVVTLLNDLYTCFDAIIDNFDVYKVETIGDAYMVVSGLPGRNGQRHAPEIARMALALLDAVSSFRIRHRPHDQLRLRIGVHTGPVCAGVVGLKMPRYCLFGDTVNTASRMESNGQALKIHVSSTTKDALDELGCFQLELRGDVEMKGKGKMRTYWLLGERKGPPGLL
How it was run: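 cGMP-sensor HEK293/hNpr2 cells; 2% GloSensor reagent 2 h RT; compounds 30 min; baseline luminescence read; 1 nM hNppC agonist 20 min RT; final luminescence read by CCD camera. Antagonism = reduced post-agonist signal.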

NCCCCN
inactive: Potency [1] | Potency [2] | Potency [3] | max response [4] 15.5% | Potency [5] | Potency [6] | Potency [7] | Potency [8] | Potency [9]

CC(C)(CO)Cc1cc(C(C)(C)C)c(O)c(C(C)(C)C)c1
inactive: Potency [1] | Potency [2] | Potency [3] | max response [4] 9.64% | Potency [5] | Potency [6] | Potency [7] | Potency [8] | Potency [9]

CCCn1c(=O)c(C)cn2nc(N)nc12
inactive: Potency [1] | Potency [2] | Potency [3] | max response [4] -2.34% | Potency [5] | Potency [6] | Potency [7] | Potency [8] | Potency [9]

O=c1[nH]c(=S)[nH]c(-c2ccccc2)c1Cc1c(O)ccc2ccccc12
inactive: Potency [1] | Potency [2] | Potency [3] | max response [4] 1.54% | Potency [5] | Potency [6] | Potency [7] | Potency [8] | Potency [9]

COc1cc(CC(=O)O)ccc1O
inactive: Potency [1] | Potency [2] | Potency [3] | Potency [5] | Potency [6] | Potency [7] | Potency [8] | Potency [9]

CC1CNCCN1S(=O)(=O)c1cccc2cnccc12 (configuration not stated)
inactive: Potency [1] | Potency [2] | Potency [3] | max response [4] 22.5% | Potency [5] | Potency [6] | Potency [7] | Potency [8] | Potency [9]

O=C(O)C1=CCCN(CCON=C(c2ccccc2)c2ccccc2)C1
inactive: Potency [1] | Potency [2] | Potency [3] | max response [4] -12.8% | Potency [5] | Potency [6] | Potency [7] | Potency [8] | Potency [9]

CCCCOC(=O)NS(=O)(=O)c1sc(CC(C)C)cc1-c1ccc(Cn2c(CC)nc3c(C)cc(C)nc32)cc1
inactive: Potency [1] | Potency [2] | Potency [3] | Potency [5] | Potency [6] | Potency [7] | Potency [8] | Potency [9]

Fc1ccc(CN(C2=NCCN2)c2c(Cl)cccc2Cl)cc1
inactive: Potency [1] | Potency [2] | Potency [3] | max response [4] -2.54% | Potency [5] | Potency [6] | Potency [7] | Potency [8] | Potency [9]

O=c1ccc2c(OCCCCc3ccccc3)c3ccoc3cc2o1
inactive: Potency [1] | Potency [2] | Potency [3] | Potency [5] | Potency [6] | Potency [7] | Potency [8] | Potency [9]

N[C@@H](Cc1c[nH]c2ccccc12)C(=O)O
inactive: Potency [1] | Potency [2] | Potency [3] | Potency [5] | Potency [6] | Potency [7] | Potency [8] | Potency [9]

N=C(N)SCCc1cnc[nH]1
inactive: Potency [1] | Potency [2] | Potency [3] | Potency [5] | Potency [6] | Potency [7] | Potency [8] | Potency [9]

c1ccc(C2CN3CCSC3=N2)cc1 (configuration not stated)
inactive: Potency [1] | Potency [2] | Potency [3] | Potency [5] | Potency [6] | Potency [7] | Potency [8] | Potency [9]

N=C(N)c1ccc(N)cc1
inactive: Potency [1] | Potency [2] | Potency [3] | max response [4] -4.7% | Potency [5] | Potency [6] | Potency [7] | Potency [8] | Potency [9]

N[C@H](C(=O)O)c1cc(O)cc(O)c1
inactive: Potency [1] | Potency [2] | Potency [3] | Potency [5] | Potency [6] | Potency [7] | Potency [8] | Potency [9]

CCc1ccc2c(-c3cccc(Cl)c3)nc(=O)n(CC)c2n1
inactive: Potency [1] | Potency [2] | Potency [3] | max response [4] 15.8% | Potency [5] | Potency [6] | Potency [7] | Potency [8] | Potency [9]

Cn1c(=O)c2c(nc(/C=C/c3cccc(Cl)c3)n2C)n(C)c1=O
inactive: Potency [1] | Potency [2] | Potency [3] | Potency [5] | Potency [6] | Potency [7] | Potency [8] | Potency [9]

O=C(O)C1CN(CCCP(=O)(O)O)CCN1 (configuration not stated)
inactive: Potency [1] | Potency [2] | Potency [3] | max response [4] -7.29% | Potency [5] | Potency [6] | Potency [7] | Potency [8] | Potency [9]

NC(=O)CNCCC(c1ccccc1)c1ccccc1
inactive: Potency [1] | Potency [2] | Potency [3] | Potency [5] | Potency [6] | Potency [7] | Potency [8] | Potency [9]
